{"source": "the supplement of paper PMC8728848", "experiment_in_all_cases": "glycan array binding signal (z-score within array); higher = stronger binding", "conditions_in_all_cases": "glycan notation: IUPAC condensed, linker removed", "key": {"[1]": {"biological_target": "Fuc(a1-2)Gal(b1-3)GlcNAc(b1-3)Gal(b1-4)Glc", "procedure,_shortened": "(§1)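 The Consortium for Functional Glycomics database supplied 3228 glycan arrays, of which those lacking an available protein sequence were dropped. The binding signal, a within-array Z-score, was averaged across arrays of the same protein sequence and across linkers. Negative scores can be read as non-binding.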"}, "[2]": {"biological_target": "Fuc(a1-2)Gal(b1-3)GlcNAc(b1-3)[Fuc(a1-2)Gal(b1-3)GlcNAc(b1-6)]GalNAc", "procedure,_shortened": "as §1"}, "[3]": {"biological_target": "Fuc(a1-2)Gal(b1-4)GlcNAc(b1-2)[Fuc(a1-2)Gal(b1-4)GlcNAc(b1-4)]Man(a1-3)[Fuc(a1-2)Gal(b1-4)GlcNAc(b1-2)Man(a1-6)]Man(b1-4)GlcNAc(b1-4)GlcNAc", "procedure,_shortened": "as §1"}, "Fuc(a1-2)Gal6S(b1-4)Glc": {"biological_target": "Fuc(a1-2)Gal6S(b1-4)Glc", "procedure,_shortened": "as §1"}, "[4]": {"biological_target": "Fuc(a1-2)[Gal(a1-3)]Gal(b1-3)GlcNAc(b1-6)GalNAc", "procedure,_shortened": "as §1"}, "[5]": {"biological_target": "Fuc(a1-2)[Gal(a1-4)]Gal(b1-4)GlcNAc", "procedure,_shortened": "as §1"}, "[6]": {"biological_target": "Fuc(a1-2)[GalNAc(a1-3)]Gal(b1-4)GlcNAc(b1-2)Man(a1-3)[Fuc(a1-2)[GalNAc(a1-3)]Gal(b1-4)GlcNAc(b1-2)Man(a1-6)]Man(b1-4)GlcNAc(b1-4)GlcNAc", "procedure,_shortened": "as §1"}, "[7]": {"biological_target": "Fuc(a1-3)[GalNAc(b1-4)]GlcNAc", "procedure,_shortened": "as §1"}, "Gal(a1-3)Gal(b1-3)GlcNAc": {"biological_target": "Gal(a1-3)Gal(b1-3)GlcNAc", "procedure,_shortened": "as §1"}, "[8]": {"biological_target": "Gal(a1-3)Gal(b1-3)GlcNAc(b1-2)Man", "procedure,_shortened": "as §1"}, "[9]": {"biological_target": "Gal(b1-3)GalNAc(b1-4)Gal(b1-4)Glc", "procedure,_shortened": "as §1"}, "[10]": {"biological_target": "Gal(b1-3)GlcNAc(a1-6)Gal(b1-4)GlcNAc", "procedure,_shortened": "as §1"}, "Gal(b1-3)GlcNAc(b1-2)Man": {"biological_target": "Gal(b1-3)GlcNAc(b1-2)Man", "procedure,_shortened": "as §1"}, "[11]": {"biological_target": "Gal(b1-3)GlcNAc(b1-2)Man(a1-3)[Gal(b1-3)GlcNAc(b1-2)Man(a1-6)]Man(b1-4)GlcNAc(b1-4)[Fuc(a1-6)]GlcNAc", "procedure,_shortened": "as §1"}, "[12]": {"biological_target": "Gal(b1-3)GlcNAc(b1-6)GalNAc", "procedure,_shortened": "as §1"}, "[13]": {"biological_target": "Gal(b1-3)[Fuc(a1-4)]GlcNAc(b1-3)Gal(b1-3)[Fuc(a1-4)]GlcNAc", "procedure,_shortened": "as §1"}, "[14]": {"biological_target": "Gal(b1-4)GlcNAc(b1-2)Man(a1-3)[GlcNAc(b1-2)Man(a1-6)]Man(b1-4)GlcNAc(b1-4)GlcNAc", "procedure,_shortened": "as §1"}, "[15]": {"biological_target": "Gal(b1-4)GlcNAc(b1-2)[Gal(b1-4)GlcNAc(b1-6)]Man(a1-6)[Gal(b1-4)GlcNAc(b1-2)Man(a1-3)]Man(b1-4)GlcNAc(b1-4)[Fuc(a1-6)]GlcNAc", "procedure,_shortened": "as §1"}, "[16]": {"biological_target": "Gal(b1-4)GlcNAc(b1-2)[Gal(b1-4)GlcNAc(b1-6)]Man(a1-6)[GlcNAc(b1-4)][Gal(b1-4)GlcNAc(b1-2)Man(a1-3)]Man(b1-4)GlcNAc(b1-4)GlcNAc", "procedure,_shortened": "as §1"}, "[17]": {"biological_target": "Gal(b1-4)GlcNAc(b1-3)Gal(b1-4)GlcNAc(b1-3)Gal(b1-4)GlcNAc(b1-3)Gal(b1-4)GlcNAc(b1-3)Gal(b1-4)GlcNAc(b1-3)Gal(b1-4)GlcNAc(b1-2)Man(a1-3)[Gal(b1-4)GlcNAc(b1-3)Gal(b1-4)GlcNAc(b1-3)Gal(b1-4)GlcNAc(b1-3)Gal(b1-4)GlcNAc(b1-3)Gal(b1-4)GlcNAc(b1-3)Gal(b1-4)GlcNAc(b1-2)Man(a1-6)]Man(b1-4)GlcNAc(b1-4)GlcNAc", "procedure,_shortened": "as §1"}, "[18]": {"biological_target": "Gal(b1-4)GlcNAc(b1-3)[Fuc(a1-3)GlcNAc(b1-6)]Gal(b1-4)Glc", "procedure,_shortened": "as §1"}, "Gal3S6S(b1-4)GlcNAc": {"biological_target": "Gal3S6S(b1-4)GlcNAc", "procedure,_shortened": "as §1"}, "Gal4S(b1-4)GlcNAc": {"biological_target": "Gal4S(b1-4)GlcNAc", "procedure,_shortened": "as §1"}, "Gal6S(b1-4)Glc6S": {"biological_target": "Gal6S(b1-4)Glc6S", "procedure,_shortened": "as §1"}, "Gal6S(b1-4)GlcNAc": {"biological_target": "Gal6S(b1-4)GlcNAc", "procedure,_shortened": "as §1"}, "Gal6S(b1-4)GlcNAc6S": {"biological_target": "Gal6S(b1-4)GlcNAc6S", "procedure,_shortened": "as §1"}, "[19]": {"biological_target": "GalNAc(b1-3)Gal(a1-4)Gal(b1-4)GlcNAc", "procedure,_shortened": "as §1"}, "[20]": {"biological_target": "GlcNAc(a1-4)Gal(b1-4)GalNAc", "procedure,_shortened": "as §1"}, "[21]": {"biological_target": "GlcNAc(b1-2)Man(a1-3)[GlcNAc(b1-2)Man(a1-6)]Man(b1-4)GlcNAc(b1-4)GlcNAc", "procedure,_shortened": "as §1"}, "[22]": {"biological_target": "GlcNAc(b1-2)[GlcNAc(b1-4)]Man(a1-3)[GlcNAc(b1-4)][GlcNAc(b1-2)Man(a1-6)]Man(b1-4)GlcNAc(b1-4)GlcNAc", "procedure,_shortened": "as §1"}}, "note": "Shown is part of a subset that was picked to be rich in the strongest signals.", "data": [{"binder": "GS7807P-bth-537-23-537 (Bacteroides thetaiotaomicron) (protein) NYENINSNPYEAPDLSADGYALGSAMNNLAGCVVSPDVNTAQFTDCLLGGPLGGYFADSNAGFTETISNFNPKDDWSRVFLKSDKIIPTLYSNLTQVKLVSQNTNDPVPYAIAQVIKVAAMHRVTDAFGPIPYSQIGANGEIATPYDSQEVTYNTFFDELNAAIATLNENSNEQLVPTADYIYKGDVKKWIRFANSLKLRLAIRIAYANPVKAQQMAEEAVNPANGGVIESNADNATWNYFETSQNPIYVATRYNQVQTSDHGGVPCLTGGDTHAAADIICYMNGYKDNRREKFFTKSEWAGQDYVGMRRGIVIPELKTTGHKYSGVNIAPTSPLYWMNAAEVAFLRAEGQAVFNFSMGGTAESFYNQGIRLSFEQWGADGVEDYLKDDVNKPTAYTDPAGTNTYQNALSNITIKWNDSADKEEKQERIIVQKWIANWQLGNEAWADFRRTGYPKLIPVKENKSGGVVDSEKGARRMPYPLDEFVSNKANVEYAIANYLHGADNMATDVWWASKK", "values": [{"measurement": "glycan array binding signal (z-score)", "setting": "[1]", "result": -0.288}, {"measurement": "glycan array binding signal (z-score)", "setting": "[2]", "result": 5.33}, {"measurement": "glycan array binding signal (z-score)", "setting": "[3]", "result": -0.271}, {"measurement": "glycan array binding signal (z-score)", "setting": "Fuc(a1-2)Gal6S(b1-4)Glc", "result": 0.294}, {"measurement": "glycan array binding signal (z-score)", "setting": "[4]", "result": 2.94}, {"measurement": "glycan array binding signal (z-score)", "setting": "[5]", "result": -0.331}, {"measurement": "glycan array binding signal (z-score)", "setting": "[6]", "result": 3.7}, {"measurement": "glycan array binding signal (z-score)", "setting": "[7]", "result": 0.192}, {"measurement": "glycan array binding signal (z-score)", "setting": "Gal(a1-3)Gal(b1-3)GlcNAc", "result": 0.94}, {"measurement": "glycan array binding signal (z-score)", "setting": "[8]", "result": 1.1}, {"measurement": "glycan array binding signal (z-score)", "setting": "[9]", "result": 0.496}, {"measurement": "glycan array binding signal (z-score)", "setting": "[10]", "result": -0.173}, {"measurement": "glycan array binding signal (z-score)", "setting": "Gal(b1-3)GlcNAc(b1-2)Man", "result": -0.221}, {"measurement": "glycan array binding signal (z-score)", "setting": "[11]", "result": 2.17}, {"measurement": "glycan array binding signal (z-score)", "setting": "[12]", "result": 1.42}, {"measurement": "glycan array binding signal (z-score)", "setting": "[13]", "result": -0.304}, {"measurement": "glycan array binding signal (z-score)", "setting": "[14]", "result": -0.348}, {"measurement": "glycan array binding signal (z-score)", "setting": "[15]", "result": -0.271}, {"measurement": "glycan array binding signal (z-score)", "setting": "[16]", "result": 2.06}, {"measurement": "glycan array binding signal (z-score)", "setting": "[17]", "result": 2.28}, {"measurement": "glycan array binding signal (z-score)", "setting": "[18]", "result": -0.071}, {"measurement": "glycan array binding signal (z-score)", "setting": "Gal3S6S(b1-4)GlcNAc", "result": 0.325}, {"measurement": "glycan array binding signal (z-score)", "setting": "Gal4S(b1-4)GlcNAc", "result": -0.373}, {"measurement": "glycan array binding signal (z-score)", "setting": "Gal6S(b1-4)Glc6S", "result": 2.21}, {"measurement": "glycan array binding signal (z-score)", "setting": "Gal6S(b1-4)GlcNAc", "result": 0.037}, {"measurement": "glycan array binding signal (z-score)", "setting": "Gal6S(b1-4)GlcNAc6S", "result": 2.01}, {"measurement": "glycan array binding signal (z-score)", "setting": "[19]", "result": 0.36}, {"measurement": "glycan array binding signal (z-score)", "setting": "[20]", "result": -0.138}, {"measurement": "glycan array binding signal (z-score)", "setting": "[21]", "result": -0.374}, {"measurement": "glycan array binding signal (z-score)", "setting": "[22]", "result": -0.39}]}]}
